A short description of assay [1]: circadian clock period modulators, cell-based, LOPAC library, luminescence reporter (AID 2774; call rule not given here;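 note: values are relative to mean of DMSO wells on each plate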). Conditions: circadian reporter cells, at 7 µM, actives lie on both sides.
The nature of assay [2]: hESC survival regulators, cell-based (AID 493140; call rule not given here;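 note: cells exposed to compounds for four days before counting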). Conditions: human embryonic stem cell survival screen; stronger effect = higher value.
A short description of assay [3]: liver-stage malaria parasite growth inhibition, primary screen, cell-based, HepG2, luciferase luminescence, HepG2 viability (AID 624349; in the data active = parasite load remaining mostly below about 12%, no sharp cut-off; inactive = mostly above about 10%;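 note: 100% = mean of DMSO negative control wells on the same plate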). Conditions: P. berghei liver stage in HepG2, luciferase luminescence, concentration not given here; parasite load remaining: stronger effect = lower value; viability: measured here: HepG2 viability without parasites.
Assay [4] relates to Hepatitis C virus NS3 helicase. The assay can be described thus: HCV NS3 helicase inhibitors, primary screen, biochemical, fluorescence polarization, LOPAC1280 library (AID 687035; in the data active = inhibition above about 37%). Particulars: Purified HCV NS3 helicase, Cy5-dT15 ssDNA binding fluorescence polarization; stronger effect = higher value; concentration not given here. A general note: Polarisation of emitted light reports the rotation of a fluorescent probe.

The nature of assay [5]: Cy5 fluorescence quenching or enhancement artefacts, artefact control for HCV NS3 helicase inhibitor project, biochemical, LOPAC1280 (AID 687037; call rule not given here). Particulars: Cy5-DNA-NS3h complex fluorescence interference counterscreen. For orientation: A counterscreen serves to expose hits that act by an unwanted route or on another target.
Assay [6] deals with Aerobactin synthetase IucA (Klebsiella pneumoniae). Description: IucA aerobactin synthetase inhibitors, biochemical, Tocris library, absorbance (AID 1345561; call rule not given here;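 note: 100% = enzyme without compound and 0% = no enzyme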). Particulars: purified IucA enzyme assay, absorbance (OD) read-out; stronger effect = lower value;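 tested at 8 µM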.
Assay [7] is described as follows: inhibitors of Cryptococcus chitosan production, flow cytometry, Cibacron Brilliant Red staining (AID 1347148; call rule not given here;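 note: compound exposure lasted three days at 37 degrees C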). Particulars: Cryptococcus neoformans chitosan, stronger effect = lower value; at 10 µM unless noted. A general note: In flow cytometry, cells or beads pass a laser one at a time.
Assay [8] is described as follows: phospholipid biosynthesis inhibitors in animal cells, primary screen, cell-based, LOPAC library, screen 4 (AID 1347384; call rule not given here). Conditions: phospholipid biosynthesis inhibition screen, at 10 µM.
Assay [9] can be described thus: survival rescue of mitochondrial mutant cells in low glucose, primary screen, MELAS cybrids, Rieske KO mouse fibroblasts, CellTiter-Glo (AID 1508586;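 active = mean z-score across replicates of 1.96 or higher in either the MELAS or the Rieske mutant cell line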;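 note: z relative to plate mean and SD of compound and empty wells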).
A short description of assay [10]: viability rescue of complex I mutant cybrids, primary screen, cell-based, galactose medium, ATP luminescence (AID 1645843;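 active = z-score of at least 1.8 in each of two replicates, scored against plate mean and spread of sample wells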;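 note: positive z means more ATP and so rescue of galactose-driven cybrid death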). Conditions: complex I mutant cybrid cells, 72 h, stronger effect = higher value.
Assay [11] in a line: sensitizers of A549 cells to miR-34 induction, primary screen, imaging, A549 dox-inducible miR-34, nuclei and caspase counts (AID 1347080;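 active = compounds whose cell count with miR-34 switched on is under 0.7 times the count with it off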). Conditions: A549 miR-34 inducible, Hoechst nuclei count, 48 h.
The nature of assay [12]: modifiers of HSF1 nuclear foci, imaging, Selleck Cancer Library (AID 1347162; in the data active = plate-normalised HSF1 focus index below about 0.46). Conditions: human cells, at 10 µM; SSMD: measured here: HSF1 foci SSMD mean; cell count: measured here: cell number; plate-normalised HSF1 focus index: stronger effect = lower value.
The nature of assay [13]: ovarian cancer cell viability with rucaparib, profiling panel, oncology-focused library, rucaparib conditional (AID 1508598). Conditions: patient-derived ovarian cancer cells, CellTiter-Glo viability, 144 h, stronger effect = lower value.
Where [14] appears, read: MELAS cybrid survival, CellTiter-Glo 48 h, stronger effect = higher value.
Setting [15] is: Rieske KO mouse fibroblast survival, CellTiter-Glo 72 h.
[16] abbreviates: stronger effect = lower value, cell number ratio, induced over uninduced.
Where [17] appears, read: measured here: relative caspase fold change +Dox/-Dox.
Setting [18] is: measured here: total cells with miR-34 induction, stronger effect = lower value.
Where [19] appears, read: measured here: total cells without miR-34 induction.

Where “and” joins values, the source holds several entries; their conditions need not be identical. Equal entries are not always repeated. Calls of active or inactive are those of the source.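 Rule for the calls, unless noted: active = normalized viability below 100% at a tested concentration; inactive = the rest.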

As a reminder, the viability is a read-out of living cells in per cent, often relative to untreated cells. By inhibition is commonly meant the change of the read-out against control, counted positive when it falls. For orientation: remaining activity means the signal under treatment as a percentage of the control signal.

As for `Oc1ccc(-c2nc(-c3ccc(F)cc3)c(-c3ccncc3)[nH]2)cc1`, the period change in assay [1] was 1.07 h (active). Further, the survival in assay [2] was 94 (inactive). Also, the parasite load remaining in [3] is 28.5% (inactive). In addition, the viability in [3] is 95.1%. In addition, in assay [4], the inhibition was -3% (inactive). Besides, the fluorescence ratio (interference) in assay [5] was 0.9 (inactive). Moreover, in assay [6], the remaining activity was 114% (inactive). Moreover, the fold fluorescence in [7] was 8.11 [at 150.9 µM] (inactive). The compound was classed as inactive in assay [8]. For the same compound, the z-score in [9] (setting [14]) was -0.659 (inactive); in assay [9] (setting [15]) it was 0.329; in assay [10], 1.04 (inactive) and 0.455 (inactive).
Regarding `O=S(=O)(NCCNC/C=C/c1ccc(Br)cc1)c1cccc2cnccc12`, in [1], the period change was -0.05 h (inactive). For the same compound, in assay [2], the survival is 202 (active). Further, in [3], the parasite load remaining is 26.7% (inactive). Further, in assay [3], the viability was determined as 66.5%. For the same compound, in assay [6], the remaining activity is 114% (inactive). Moreover, the fold change in [11] (setting [16]) was 0.909 (inactive) and 1.06 (inactive); in [11] (setting [17]), 1.15 and 1.08. Besides, the cell count is 2930 and 6810 in [11] (setting [18]); 3220 and 6450 in [11] (setting [19]). The fold fluorescence in assay [7] is 7.62 [at 112 µM] (inactive). Besides, the z-score in assay [10] was -0.61 (inactive).
Regarding `CC(C)(Sc1ccc(CCN(CCCCC2CCCCC2)C(=O)NC2CCCCC2)cc1)C(=O)O`, in [1], the period change is -0.015 h (inactive). Besides, in [4], the inhibition is 3% (inactive). Also, the fluorescence ratio (interference) in assay [5] was 1 (inactive). Further, the remaining activity in [6] was 122% (inactive). Also, the fold change in assay [11] (setting [16]) is 0.945 (inactive) and 0.954 (inactive) and 0.926 (inactive); in assay [11] (setting [17]), 1.38 and 0.651 and 0.687. The cell count was 8520 and 5920 and 7310 in [11] (setting [18]); 9020 and 6210 and 7900 in [11] (setting [19]). The compound was called inactive in assay [8]. In addition, the z-score in assay [10] was 0.62 (inactive) and 1.14 (inactive).
Regarding `N#C/C(=C\c1ccc(O)c(O)c1)C(=O)NCc1ccccc1`, the period change in assay [1] is 0.01 h (inactive). Also, in assay [2], the survival was 133 (inactive). For the same compound, the parasite load remaining in assay [3] is 29.1% (inactive). Moreover, the viability in [3] is 65.5%. Moreover, in [4], the inhibition was 0% (inactive). Besides, the fluorescence ratio (interference) in [5] was 1 (inactive). Moreover, the remaining activity in assay [6] was 113% (inactive). Moreover, the fold change was 1.1 (inactive) and 0.928 (inactive) in [11] (setting [16]); 1.17 and 1.42 in assay [11] (setting [17]). The cell count in assay [11] (setting [18]) was 2450 and 8410; in [11] (setting [19]), 2230 and 9060. Also, in assay [7], the fold fluorescence was 6.89 [at 169.9 µM] (inactive). Moreover, in assay [10], the z-score is -0.425 (inactive).
`O=c1cc(N2CCOCC2)oc2c(-c3ccccc3)cccc12`: the period change in assay [1] was 0.01 h (inactive). For the same compound, in assay [2], the survival was 83.6 (inactive). The parasite load remaining in [3] was 36% (inactive). The viability was 79.9% in assay [3]; 97.6% (active) in assay [13] (at 0.000305 µM, OCI-C5x cells, with rucaparib 10 µM, 100% = cells with rucaparib alone); 103% (inactive) in [13] (at 0.000305 µM, OCI-C5x cells, without rucaparib); 93.4% (active) in [13] (at 0.000305 µM, OCI-P5x cells, with rucaparib 20 µM, 100% = cells with rucaparib alone); 83.4% (active) in assay [13] (at 0.000305 µM, OCI-P5x cells, without rucaparib); 102% (inactive) in assay [13] (at 0.00122 µM, OCI-C5x cells, with rucaparib 10 µM, 100% = cells with rucaparib alone). Moreover, the viability in [13] (at 0.00122 µM, OCI-C5x cells, without rucaparib) is 103% (inactive); in assay [13] (at 0.00122 µM, OCI-P5x cells, with rucaparib 20 µM, 100% = cells with rucaparib alone), 97.2% (active); in assay [13] (at 0.00122 µM, OCI-P5x cells, without rucaparib) it was 86.3% (active); in assay [13] (at 0.00488 µM, OCI-C5x cells, with rucaparib 10 µM, 100% = cells with rucaparib alone) it was 93% (active); in [13] (at 0.00488 µM, OCI-C5x cells, without rucaparib) it was 104% (inactive); in [13] (at 0.00488 µM, OCI-P5x cells, with rucaparib 20 µM, 100% = cells with rucaparib alone) it was 99.1% (active). Moreover, the viability in assay [13] (at 0.00488 µM, OCI-P5x cells, without rucaparib) is 95.7% (active); in [13] (at 0.0195 µM, OCI-C5x cells, with rucaparib 10 µM, 100% = cells with rucaparib alone), 102% (inactive); in assay [13] (at 0.0195 µM, OCI-C5x cells, without rucaparib), 104% (inactive); in [13] (at 0.0195 µM, OCI-P5x cells, with rucaparib 20 µM, 100% = cells with rucaparib alone) it was 98.1% (active); in assay [13] (at 0.0195 µM, OCI-P5x cells, without rucaparib), 96% (active); in assay [13] (at 0.0781 µM, OCI-C5x cells, with rucaparib 10 µM, 100% = cells with rucaparib alone), 106% (inactive). Also, the viability in [13] (at 0.0781 µM, OCI-C5x cells, without rucaparib) was 101% (inactive); in assay [13] (at 0.0781 µM, OCI-P5x cells, with rucaparib 20 µM, 100% = cells with rucaparib alone), 102% (inactive); in [13] (at 0.0781 µM, OCI-P5x cells, without rucaparib) it was 98.9% (active); in assay [13] (at 0.313 µM, OCI-C5x cells, with rucaparib 10 µM, 100% = cells with rucaparib alone), 106% (inactive); in assay [13] (at 0.313 µM, OCI-C5x cells, without rucaparib), 108% (inactive); in assay [13] (at 0.313 µM, OCI-P5x cells, with rucaparib 20 µM, 100% = cells with rucaparib alone) it was 98% (active). The viability in assay [13] (at 0.313 µM, OCI-P5x cells, without rucaparib) was 97.6% (active); in [13] (at 1.25 µM, OCI-C5x cells, with rucaparib 10 µM, 100% = cells with rucaparib alone), 94% (active); in [13] (at 1.25 µM, OCI-C5x cells, without rucaparib), 109% (inactive); in assay [13] (at 1.25 µM, OCI-P5x cells, with rucaparib 20 µM, 100% = cells with rucaparib alone) it was 99.6% (active); in assay [13] (at 1.25 µM, OCI-P5x cells, without rucaparib), 102% (inactive); in [13] (at 5 µM, OCI-C5x cells, with rucaparib 10 µM, 100% = cells with rucaparib alone), 98.7% (active). Besides, the viability was 107% (inactive) in assay [13] (at 5 µM, OCI-C5x cells, without rucaparib); 96.2% (active) in assay [13] (at 5 µM, OCI-P5x cells, with rucaparib 20 µM, 100% = cells with rucaparib alone); 93.7% (active) in [13] (at 5 µM, OCI-P5x cells, without rucaparib). Moreover, the inhibition in assay [4] was -3% (inactive). Moreover, the fluorescence ratio (interference) in assay [5] is 1 (inactive). In assay [6], the remaining activity was 118% (inactive). Moreover, the fold fluorescence in assay [7] is 9.29 [at 162.7 µM] (inactive). Moreover, in assay [12], the SSMD came to 1.15. The compound also returned a cell count in assay [12] of 6500. For the same compound, the plate-normalised HSF1 focus index in assay [12] is 1.06 (inactive). Besides, the compound was called inactive in [8]. In addition, the z-score in assay [9] (setting [14]) is -0.417 (inactive); in assay [9] (setting [15]), 0.668; in [10], 5.55 (active) and 5.94 (active).
